In PubChem BioAssay (NCATS):
Inconclusive results are not listed. Where a call stands in place of a potency, no number is given. Values without a mark were called inactive. The source made the active and inactive calls. Calls come from the whole dose curve. Bridge positions count the residues as written; N and C are the ends. Square brackets hold non-standard residues; d marks the D form. Peptide text beside a SMILES is read from it. hArg = N=C(N)NCCCC[C@H](N)C(=O)O; Mpa = O=C(O)CCS

Assay: Cytotoxicity counterscreen for inhibitors of SARS-CoV-2 cell entry (AID 1645845); note: nearly all actives have a fitted effect of over 50% in size
Details: cell viability (SARS-CoV-2 entry assay cells); series mostly up to 57.1 µM; activity change, negative = cytotoxicity: at the top concentration
Summary of the method: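 HEK293-ACE2 cells (Expi293F stably expressing human ACE2) seeded overnight, then compound for 1 h plus 48 h at 37C. Viability as ATP content by luminescence; normalized to wells with cells and media-only wells.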
Potency is the fitted concentration of half-maximal effect.

SMILES | outcome | activity change, negative = cytotoxicity [%] | Potency
CCCCNc1ccc(C(=O)OCCN(CC)CC)cc1 | inactive | – | –
CCN(CC)CCOC(=O)C(Cc1cccc2ccccc12)CC1CCCO1 (centres undefined) | inactive | – | –
OC[C@@H](O)[C@H](O)[C@H](O)[C@@H](O)CO | inactive | – | –
CCCCN(CCCC)CC(O)c1cc(Cl)cc2c1-c1ccc(Cl)cc1/C2=C/c1ccc(Cl)cc1 (centres undefined) | – | 1.17 | –
CC[N+]1(CC)CCC(=C(c2ccccc2)c2ccccc2)C1C (centres undefined) | – | 0.0438 | –
C=C1C(=C/C=C2\CCC[C@]3(C)[C@@H]([C@H](C)/C=C/[C@@H](O)C4CC4)CC[C@@H]23)C[C@@H](O)C[C@@H]1O | – | -40.4 | –
CCOC(=O)Cn1cccc1-c1nc(-c2ccc(OC)cc2)c(-c2ccc(OC)cc2)s1 | inactive | – | –
CC(=O)O[C@H]1C[C@@H]2CC[C@@H]3[C@H](CC[C@@]4(C)[C@H]3C[C@H]([N+]3(C)CCCCC3)[C@@H]4OC(C)=O)[C@@]2(C)C[C@@H]1N1CCCCC1 | inactive | – | –
Cc1ccc2nc(N)[nH]c(=O)c2c1Sc1ccncc1 | – | -34.7 | –
Cc1ccc(C(=O)Oc2ccc(C(O)CNC(C)(C)C)cc2OC(=O)c2ccc(C)cc2)cc1 (centres undefined) | inactive | – | –
Cc1ccc(N(CC2=NCCN2)c2cccc(O)c2)cc1 | – | – | inactive
Cc1ncc(CSSCc2cnc(C)c(O)c2CO)c(CO)c1O | inactive | – | –
COc1cc(N)c(Cl)cc1C(=O)NC1CCN(Cc2ccccc2)CC1 | – | 4.42 | –
O=C(Nc1ccc(Cl)cc1)Nc1ccc(Cl)c(C(F)(F)F)c1 | – | – | 22.4 µM (active)
O=c1[nH]c2ccccc2n1CCCN1CCN(C(c2ccccc2)c2ccccc2)CC1 | inactive | – | –
COC(=O)Nc1nc2ccc(Sc3ccccc3)cc2[nH]1 | – | – | inactive
C/C=C(/C(=C/C)c1ccc(O)cc1)c1ccc(O)cc1 | – | -18.7 | –
CC1CCCCN1CCCOC(=O)c1ccc(OC2CCCCC2)cc1 (centres undefined) | inactive | – | –
CN(C)CCCOc1nn(Cc2ccccc2)c2ccccc12 | inactive | – | –
CCOC(CN1CCN(CC(C)C(=O)c2ccccc2)CC1)c1ccccc1 (centres undefined) | inactive [at 27.1 µM] | – | –

SMILES | outcome | activity change, negative = cytotoxicity [%] | Potency
CCC(C)(C)c1ccc(CC(C)CN2C[C@@H](C)O[C@@H](C)C2)cc1 (some centres undefined) | – | -15.1 | –
COc1cc(N)c(Cl)cc1C(=O)NC1CCN(CCCOc2ccc(F)cc2)CC1OC (centres undefined) | – | -11.7 | –
O=C1C(CCS(=O)c2ccccc2)C(=O)N(c2ccccc2)N1c1ccccc1 (centres undefined) | inactive | – | –
NC(=O)[C@@H]1CSSCCC(=O)N[C@@H](CCCCN=C(N)N)C(=O)NCC(=O)N[C@@H](CC(=O)O)C(=O)N[C@@H](Cc2c[nH]c3ccccc23)C(=O)N2CCC[C@H]2C(=O)N1 ([Mpa][hArg]GDWPC-NH2; disulfide 1-7) | inactive | – | –
CC(C)C[C@@H]1[C@H](c2ccccc2)OC(=O)N1CCCN1CCCCCC1 | – | 3.81 | –
CCCCOc1ccc(C(=O)CCN2CCCCC2)cc1 | – | -33.4 | –
CC(Oc1c(Cl)cccc1Cl)C1=NCCN1 (centres undefined) | inactive | – | –
OC1C(O)C(O)C(O)C(O)C1O (centres undefined) | – | 1.16 | –
CCN(CCCc1ccccc1)CCCc1ccccc1 | inactive | – | –
Cc1cc(=O)oc2cc(O)ccc12 | – | – | inactive
Oc1ccc(C(O)CNCCCCCCNCC(O)c2ccc(O)c(O)c2)cc1O (centres undefined) | inactive | – | –
O=C1N(c2ccccc2)c2ccccc2C1(Cc1ccncc1)Cc1ccncc1 | inactive | – | –
O=C(CCCCCCCCC#CI)Oc1ccccc1 | inactive | – | –
Clc1ccc2c(c1)CCc1cccnc1C2=C1CCNCC1 | – | -5.66 | –
CN(C)CCOc1ccccc1Cc1ccccc1 | – | -8.72 | –
Oc1ccc(O)cc1 | – | 0.129 | –
Oc1ccc(CCNCCCCCCNCCc2ccccc2)cc1O | – | -4.56 | –
O=C1CC2(CCCC2)CC(=O)N1CCCCN1CCN(c2ncccn2)CC1 | – | 3.84 | –
OC(CCN1CCCCC1)(c1ccccc1)c1ccccc1 | inactive | – | –
